In PubChem BioAssay (NCATS) one finds Potency data, which are given here for 33 compounds.

Results filed as inconclusive are left out. The source made the active and inactive calls. The call rests on the fitted dose curve; in most records, active means well fitted curve in the direction sought with a large enough effect; inconclusive means small, poorly fitted or top-dose-only effect, or another doubt; inactive means no such curve, though single readings can be large; an effect the other way counts as inactive or inconclusive.
Potency means the concentration at half of the fitted maximal effect.

One assay in a line: qHTS of pediatric cancer cell lines to identify multiple opportunities for drug repurposing: Primary screen for SK-N-MC cells (AID 1347093). The following applies: SK-N-MC viability, CellTiter-Glo luminescence, 48 h; series mostly up to 46 µM. In a few lines: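 Metabolically active cells were quantified by ATP-dependent luminescence (CellTiter-Glo, 15 min at room temperature) following 48 h treatment. Cells had been plated at 500-1,000 per well and settled for 5 h beforehand.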
Background: Quantitative high-throughput screening tests each substance at several concentrations.
Take `OCCCNc1cc(-c2ccnc(Nc3cccc(Cl)c3)n2)ccn1`: the Potency was 0.105 µM (active).

`CNC(=O)c1c(F)cccc1Nc1nc(Nc2cc3c(cc2OC)CCN3C(=O)CN(C)C)nc2[nH]ccc12`: the Potency is 0.0148 µM (active).

Regarding `Cc1c(CN2CCN(S(C)(=O)=O)CC2)sc2c(N3CCOCC3)nc(-c3cnc(N)nc3)nc12`, the Potency was 0.0047 µM (active).

In the case of `COc1ccc2c(OCc3nnc4ccc(-c5ccccc5)nn34)ccnc2c1`, the Potency entry is “inactive”.

Consider `COc1cc(C)c(Sc2cnc(NC(=O)c3ccc(CNC(C)C(C)C)cc3)s2)cc1C(=O)N1CCN(C(C)=O)CC1` (configuration not stated), for which the Potency was 2.09 µM (active).

Turning to `CCCNC(=O)Nc1ccc(Oc2ncnc3cc(OC)c(OC)cc23)cc1Cl`, the Potency entry was “inactive”.

Regarding `CCC1=C[C@@H]2CN(C1)Cc1c([nH]c3ccccc13)[C@@](C(=O)OC)(c1cc3c(cc1OC)N(C)[C@@H]1[C@@](O)(C(=O)OC)[C@H](OC(C)=O)[C@]4(CC)C=CCN5CC[C@]31[C@@H]54)C2`, the Potency was 0.0083 µM (active).

In the case of `Cc1cn(-c2cc(NC(=O)c3ccc(C)c(Nc4nccc(-c5cccnc5)n4)c3)cc(C(F)(F)F)c2)cn1`, the Potency result is “inactive”.

Consider `COC(=O)Nc1nc2ccc(C(=O)c3ccc(F)cc3)cc2[nH]1`, for which the Potency was 0.372 µM (active).

Take `Cc1ccc(CN2CCNCC2)cc1NC(=O)CNc1ccc(F)c(F)c1`: the Potency entry was “inactive”.

`O=C(O)[C@H](Cc1c[nH]c2ccccc12)N1C(=O)c2ccccc2C1=O`: the Potency was 48.1 µM (active).

On to `CS(=O)(=O)c1ccc(-c2cnc(N)c(C(=O)Nc3ccccc3)n2)cc1`, for which the Potency is 4.18 µM (active).

On to `CC[C@@]1(O)C(=O)OCc2c1cc1n(c2=O)Cc2cc3cc(O)ccc3nc2-1`, for which the Potency was 0.0132 µM (active).

Turning to `COc1ccc2c(c1)CC[C@@H](CN(C)CC(=O)O)[C@H]2c1ccccc1`, the Potency is 1.18 µM (active).

Consider `C=CC(=O)N1CCC[C@@H](n2nc(-c3ccc(Oc4ccccc4)cc3)c3c(N)ncnc32)C1`, for which the Potency was 0.372 µM (active).

Consider `Cc1cc(Nc2cc(N3CCN(C)CC3)nc(C=Cc3ccccc3)n2)n[nH]1`, for which the Potency is 1.52 µM (active).

`Cc1nc(Nc2n[nH]c3c2CN(C(=O)N[C@H](CN(C)C)c2ccccc2)C3(C)C)c2sccc2n1`: the Potency was 0.0332 µM (active).

Take `Cc1cnc(-c2cnc(NCCNc3ccc(C#N)cn3)nc2-c2ccc(Cl)cc2Cl)[nH]1`: the Potency is 0.105 µM (active).

For the compound `CC=C1NC(=O)[C@H]2CSSCCC=C[C@H](CC(=O)N[C@H](C(C)C)C(=O)N2)OC(=O)[C@H](C(C)C)NC1=O`, the Potency was 0.0105 µM (active).

`Cc1ccc(C(=O)Nc2cccc(C(F)(F)F)c2)cc1-c1ccc2nc(NCCN3CCOCC3)ncc2c1`: the Potency was 4.69 µM (active).

With `NC(=O)c1cccc2cn(-c3ccc([C@@H]4CCCNC4)cc3)nc12`, the Potency is 8.33 µM (active).

On to `COc1cc2c(NC3CCN(C(C)C)CC3)nc(C3CCCCC3)nc2cc1OCCCN1CCCC1`, for which the Potency is 29.6 µM (active).

`COc1c(N2C[C@@H]3CCCN[C@H]3C2)c(F)cc2c(=O)c(C(=O)O)cn(C3CC3)c12`: the Potency result was “inactive”.

Regarding `O=C(O)CO.[NH2-].[NH2-].[Pt+2]`, the Potency entry is “inactive”.

For the compound `CN1CCN(Cc2ccc(NC(=O)Nc3ccc(Oc4cc(NC(=O)C5CC5)ncn4)cc3)cc2C(F)(F)F)CC1`, the Potency is 0.332 µM (active).

In the case of `COc1ccc(C(=O)CC2(O)C(=O)Nc3c(Cl)ccc(Cl)c32)cc1` (configuration not stated), the Potency was 1.18 µM (active).

A further assay in a line: qHTS of pediatric cancer cell lines to identify multiple opportunities for drug repurposing: Primary screen for BT-37 cells (AID 1347094). The following applies: BT-37 viability, CellTiter-Glo luminescence, 48 h; series mostly up to 57.3 µM. In a few lines:
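Primary screen of approved and investigational compounds on cells in growth media at 37 degrees C, 5% CO2. MIPE set at 11-point and NPC set at 8-point dilutions; viability scored by ATP-based luminescence at 48 hours.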
Regarding `OCCCNc1cc(-c2ccnc(Nc3cccc(Cl)c3)n2)ccn1`, the Potency is 0.243 µM (active).

Regarding `Cc1c(CN2CCN(S(C)(=O)=O)CC2)sc2c(N3CCOCC3)nc(-c3cnc(N)nc3)nc12`, the Potency was 0.193 µM (active).

Consider `COc1ccc2c(OCc3nnc4ccc(-c5ccccc5)nn34)ccnc2c1`, for which the Potency result was “inactive”.

On to `COc1cc2c(Oc3ccc(-c4cnc(Nc5ccc(F)cc5)n(C)c4=O)cc3F)ccnc2cc1OCCCN1CCOCC1`, for which the Potency was 24.3 µM (active).

As to `CCCNC(=O)Nc1ccc(Oc2ncnc3cc(OC)c(OC)cc23)cc1Cl`, the Potency entry was “inactive”.

Turning to `CCC1=C[C@@H]2CN(C1)Cc1c([nH]c3ccccc13)[C@@](C(=O)OC)(c1cc3c(cc1OC)N(C)[C@@H]1[C@@](O)(C(=O)OC)[C@H](OC(C)=O)[C@]4(CC)C=CCN5CC[C@]31[C@@H]54)C2`, the Potency is 0.0432 µM (active).

Regarding `Cc1cn(-c2cc(NC(=O)c3ccc(C)c(Nc4nccc(-c5cccnc5)n4)c3)cc(C(F)(F)F)c2)cn1`, the Potency entry is “inactive”.

As to `Cc1ccc(CN2CCNCC2)cc1NC(=O)CNc1ccc(F)c(F)c1`, the Potency entry was “inactive”.

Regarding `CS(=O)(=O)c1ccc(-c2cnc(N)c(C(=O)Nc3ccccc3)n2)cc1`, the Potency result is “inactive”.

`Cc1nc(N)ncc1-c1nc(N2CCOCC2)c2sc(C(C)(C)O)cc2n1`: the Potency is 6.11 µM (active).

In the case of `COc1ccc2c(c1)CC[C@@H](CN(C)CC(=O)O)[C@H]2c1ccccc1`, the Potency is 6.11 µM (active).

Take `CC(C)c1ccccc1Cc1cc(C(=O)Nc2ccc(S(=O)(=O)c3ccccc3C(C)(C)C)cc2)c(O)c(O)c1O`: the Potency was 24.3 µM (active).

On to `Cc1cc(Nc2cc(N3CCN(C)CC3)nc(C=Cc3ccccc3)n2)n[nH]1`, for which the Potency was 44.4 µM (active).

Regarding `Cc1cnc(-c2cnc(NCCNc3ccc(C#N)cn3)nc2-c2ccc(Cl)cc2Cl)[nH]1`, the Potency result was “inactive”.

Turning to `Cn1c(CNc2ccc(C(=N)N)cc2)nc2cc(C(=O)N(CCC(=O)O)c3ccccn3)ccc21`, the Potency entry was “inactive”.

Consider `Cc1ccc(C(=O)Nc2cccc(C(F)(F)F)c2)cc1-c1ccc2nc(NCCN3CCOCC3)ncc2c1`, for which the Potency was 6.11 µM (active).

On to `Nc1nc(Nc2ccc(S(N)(=O)=O)cc2)nn1C(=O)c1c(F)cccc1F`, for which the Potency is 15.3 µM (active).

As to `COc1cc2c(NC3CCN(C(C)C)CC3)nc(C3CCCCC3)nc2cc1OCCCN1CCCC1`, the Potency is 30.6 µM (active).

For `COc1ccc(-c2cc3c(C)nc(N)nc3n(C3CCC(OCCO)CC3)c2=O)cn1` (configuration not stated), the Potency was 0.243 µM (active).

As to `CN1CCN(Cc2ccc(NC(=O)Nc3ccc(Oc4cc(NC(=O)C5CC5)ncn4)cc3)cc2C(F)(F)F)CC1`, the Potency was 0.544 µM (active).

`CC(C)(O)CCc1ccc(OCc2cc(-c3cccc(OC(F)F)c3)c3ncccc3c2)cc1`: the Potency entry was “inactive”.
